# GAA inh = blocks human lysosomal alpha-glucosidase. hit rate 0.005% among 200,000. P10253. purified human GAA, 4-MU-alpha-glucoside fluorescence. Potency, µM (highest dose often 76.9 µM), most hits filed as inhibitors
#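 Compounds are titrated up to 77 uM against 4 nM human enzyme. Substrate 4-methylumbelliferyl-alpha-D-pyranoside (400 uM) reacts 20 min at room temperature in pH 5.0 buffer; liberated 4-methylumbelliferone is read at 440 nm.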
# GLA spleen mod = inhibitors or activators of human alpha-galactosidase in spleen homogenate. P06280. AID 2107. hit rate 0.008% among 240,000. human spleen homogenate, 4MU-alpha-Gal fluorescence, 40 min. Potency, µM (titrated, usually from 80 µM), hits mostly inhibitors
#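 qHTS titration in buffer at pH 5.0. Alpha-galactosidase activity in spleen homogenate was measured via 4-methylumbelliferone release from 1 mM fluorogenic substrate after 40 min at 37C and a pH 10 stop. AC50 came from Hill fits of control-normalized data.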
# GAA glycogen = GAA glycogen-cleavage inhibition or activation | recombinant GAA, glycogen substrate, Amplex Red glucose oxidase fluorescence | Potency, µM (highest dose often 76.4 µM), hits mostly inhibitors | hit rate 0.38% among 300,000;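 note: the screen sought inhibitors and activators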
#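 Recombinant human alpha-glucosidase (4 nM final) hydrolysed bovine liver glycogen (30 ug) for 40 min at 37 C in pH 5.0 citrate/phosphate with 0.01% Tween-20. Released glucose detected by glucose oxidase/Amplex Red, Ex 573/Em 610 nm. Compounds up to 77 uM; AC50 from Hill fits.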
# N370S GC mod = N370S glucocerebrosidase modulation, Gaucher chaperone candidate | P04062 | hit rate 0.092% among 330,000 | Potency, µM (titrated, usually from 59.4 µM), actives largely listed as inhibitors | N370S GC spleen homogenate, 4MU-glucoside fluorescence
# GLA inh pH 4.5 = inhibitors of human alpha-galactosidase A at pH 4.5 | activity change, negative = inhibition, % at 105 µM | purified enzyme, 4-MU-alpha-Gal fluorescence, pH 4.5 | 230,000 tested, under 10 active
# Target sequence (P06280 whole entry, looked up): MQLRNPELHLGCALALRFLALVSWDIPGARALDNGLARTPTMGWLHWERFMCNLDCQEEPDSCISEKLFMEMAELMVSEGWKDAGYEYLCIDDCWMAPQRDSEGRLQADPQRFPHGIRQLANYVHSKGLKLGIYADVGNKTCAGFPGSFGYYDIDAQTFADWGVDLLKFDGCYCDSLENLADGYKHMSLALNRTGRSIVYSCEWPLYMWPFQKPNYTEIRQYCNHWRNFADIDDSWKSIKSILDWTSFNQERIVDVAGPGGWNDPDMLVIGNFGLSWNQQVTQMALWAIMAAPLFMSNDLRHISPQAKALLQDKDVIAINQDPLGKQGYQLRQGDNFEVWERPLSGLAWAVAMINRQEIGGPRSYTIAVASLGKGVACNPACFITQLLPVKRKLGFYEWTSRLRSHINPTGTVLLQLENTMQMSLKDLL
# aGlu spleen mod = inhibitors or activators of human alpha-glucosidase in spleen homogenate; P10253; human spleen homogenate, 4-MU-alpha-glucoside fluorescence; Potency, µM (doses to about 79.9 µM), actives largely listed as inhibitors; hit rate 0.006% among 240,000; AID 2112
#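 Human spleen homogenate (1 ug) with 4-methylumbelliferyl-alpha-D-glucopyranoside (1 mM final) in 50 mM citrate/phosphate pH 5.0, 0.01% Tween-20; 40 min at 37 C. Stopped at pH 10; 4-MU fluorescence Ex 365/Em 440 nm; AC50 by Hill fit.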
# Hits are given with their value; – = inactive; ? = inconclusive; · = no result given; [ ] = remark or other dose. Shown are actives, neighbours in structure and some others; about 0.43% of the full set was active somewhere. Calls come from the whole dose curve; as a rule, active = well fitted curve in the direction sought with a large enough effect; inconclusive = small, poorly fitted or top-dose-only effect, or another doubt; inactive = no such curve, though single readings can be large; an effect the other way counts as inactive or inconclusive.
SMILES,GAA inh,GLA spleen mod,GAA glycogen,N370S GC mod,GLA inh pH 4.5,aGlu spleen mod
O=C(COc1cccc(C(F)(F)F)c1)N1CCN(c2ccc(O)cc2)CC1,–,–,2µM,–,?,–
CCCn1c(CNc2ccccc2O)nc2ccccc21,–,–,12µM,–,–,–
CCOc1cc(CNCCO)cc(Br)c1OCc1ccc(Cl)cc1Cl,–,–,–,10µM,–,–
Cc1ccc(/C=N/Nc2nc3ccccc3[nH]2)s1,–,–,28µM,–,–,–
O=C(Nc1cccc(Cl)c1)OCC#CCCl,·,–,·,–,·,–
COc1cccc(N2C(=O)CC(Nc3ccc(N4CCOCC4)cc3)C2=O)c1 (centres undefined),–,–,3.5µM,–,–,–
Oc1cccc(NC(=S)N=Nc2c(O)[nH]c3ccc(Br)cc23)c1,·,–,–,7.94µM,–,–
Cc1[nH][nH]c(=O)c1C(c1ccc(-c2ccc(Cl)c(Cl)c2)o1)c1c(C)[nH][nH]c1=O,–,–,31.6µM,–,–,–
CCOC(=O)C1=C(c2ccccc2)NC(N)=NC1c1ccc(OCc2ccc(C(=O)OC)cc2)cc1 (centres undefined),·,–,–,11µM,–,–
CC(CCc1ccccc1)NC(=O)CN1CCN(Cc2ccccc2)C1=O (centres undefined),–,–,–,–,–,–
O=[N+]([O-])c1ccc(N2CCN(S(=O)(=O)c3ccccc3)CC2)cc1,·,·,–,–,·,·
O=C(O)C1CCC[C@@H]2[C@@H]3CC(CN12)[C@@H]1CCCCN1C3 (some centres undefined),·,–,·,–,–,–
CC(=O)OCC(NC(=O)C(Cc1ccccc1)NC(=O)OC(C)(C)C)C1OC(n2cc(C)c(=O)[nH]c2=O)C(OC(C)=O)C1OC(C)=O (centres undefined),·,–,·,–,·,–
O=C(CN1C(=O)c2ccccc2S1(=O)=O)c1ccc(O)c(O)c1,·,–,14µM,–,–,–
Cc1ccc2c(c1)N(CCCC(=O)NCc1cccc(F)c1)C(=O)CO2,·,·,45µM,·,·,·
Clc1ccccc1-c1nc(NCc2cccs2)c2ccccc2n1,·,–,·,7.08µM,·,–
COc1cc(NC(=O)N2c3ccccc3Sc3ccccc32)c(C(=O)O)cc1OC,·,·,·,–,·,·
C[C@H](NC(=O)CNC(=O)[C@@H](NC(=O)[C@H](Cc1ccccc1)NC(=O)CNC(=O)CNC(=O)[C@@H](N)Cc1ccccc1)[C@@H](C)O)C(=O)N[C@@H](CCCN=C(N)N)C(=O)N[C@@H](CCCCN)C(=O)N[C@@H](CO)C(=O)N[C@@H](C)C(=O)N[C@@H](CCCN=C(N)N)C(=O)N[C@@H](CCCCN)C(N)=O,·,–,·,–,·,–
Oc1ccc2[nH]ccc2c1,–,–,14.1µM,–,–,–
CCCc1ccc(C(=O)NNc2cccc(C)c2)cc1,·,–,16µM,–,–,–
COc1ccc2c(c1O)-c1ccccc1CCN(C)C2,·,–,–,–,–,–
CSc1ccc2c(c1)[C@H](N1CCN(C)CC1)Cc1ccccc1S2,·,–,·,13µM,–,–
COc1cccc(-n2cn[nH]c2=S)c1,–,–,–,–,–[21.1 µM],–
O=C(O)c1ccc(O)cc1,·,–,·,–,·,–
O=C(O)/C=C/C(=O)Nc1ccc(C(=O)c2ccccc2)cc1,–,–,–,–,–,–
SMILES,GAA inh,GLA spleen mod,GAA glycogen,N370S GC mod,GLA inh pH 4.5,aGlu spleen mod
Oc1ccc(/C=N/Nc2nc(-c3cccnc3)nc3ccccc23)c(O)c1,·,–,?,–,–,–
O=C1CCc2cc(S(=O)(=O)N3CCN(c4cccc(C(F)(F)F)c4)CC3)ccc2N1,–,–,–,–,–,–
Nc1ccccc1Nc1cc(-c2ccccc2)nn1-c1ccccc1,–,–,?,–,–,–
O=C1CC(N2CCCCCC2)C(=O)N1c1ccc2c(c1)OCO2 (centres undefined),–,–,–,–,–,–
CN1CCN(Cc2nc3ccccc3c(=O)n2Cc2nc(-c3cccc([N+](=O)[O-])c3)cs2)CC1,–,–,–,–,–,–
COc1ccc(Nc2cc(C)c3c(O)cccc3n2)cc1,·,–,22µM,–,–,–
COC(=O)CC[C@@H](C(=O)O)N1C(=O)c2ccccc2C1=O,–,–,–,–,–,–
O=S(=O)(NC1c2cccc3cccc(c23)C1N1CCNCC1)c1ccc(Cl)cc1 (centres undefined),–,–,–,7.1µM,–,–
CN(C)/N=C/c1c(O)ccc2ccccc12,–,–,14µM,–,–,–
CC(=O)Nc1cc(C(C)C)c(O)c(C(C)C)c1,–,–,11µM,–,–,–
CC(O)CCCCCCC/C=C/C=C/C(N)=O (centres undefined),·,–[17.5 µM],·,–[12.8 µM],·,–[17.4 µM]
NNC(=O)CN1C(c2ccccc2)=Nc2ccc(Br)cc2C1c1ccccc1 (centres undefined),–,–,–,40µM,–,–
O=C(/C=C/c1ccc(O)c(O)c1)c1ccc(O[C@@H]2O[C@H](CO)[C@@H](O)[C@H](O)[C@H]2O)c(O)c1O,·,–,·,–,·,?
CCN(CC)c1ccc(NC(=O)CCc2c(C)nc3ncnn3c2C)c(C)c1,·,·,–,·,·,·
C(=N\Nc1nc2ccccc2[nH]1)/c1cccc2cccnc12,–,–,35µM,–,–,–
NC(=NCCCCCCN=C(N)/N=C(\N)Nc1ccc(Cl)cc1)/N=C(\N)Nc1ccc(Cl)cc1,·,–,–,6.3µM,–,–
Oc1ccc(NC(=S)N=Nc2c(O)[nH]c3ccccc23)cc1,–,–,39.8µM,–,–,–
CCn1c(-c2ccccc2)csc1=Nc1ccc(O)cc1,–,–,13µM,–,–,·
Cc1cc(C)c(Cn2c(CCNC(=O)c3ccco3)nc3ccccc32)c(C)c1,·,·,–,·,·,·
Nc1sc(-c2ccccc2)cc1C(=O)O,–,–,25µM,–,–,–
CCOC(=O)CNC(=O)O[C@@H]1C(=O)c2cc(OC)ccc2O[C@H]1c1ccc(OC)c(Br)c1,·,–,·,–,–,–
CCOC(=O)c1ccc(N2C(=O)c3[nH]nc(-c4ccccc4)c3C2c2cccs2)cc1 (centres undefined),·,·,–,·,·,·
Oc1c(Cl)cc(Cl)c2c1NCCC2,–,–,14µM,–,–,–
O=C(Cn1c(=O)n(Cc2ccccc2)c(=O)c2sc3ccccc3c21)Nc1ccccc1,·,·,7.9µM,·,·,·
Cc1ccc(N2CCn3c2nc2c3c(=O)n(CCCc3ccccc3)c(=O)n2C)cc1,·,·,–,·,·,·
NNC(=O)c1cc2sccc2s1,–,–,24.9µM,–,–,–
